Our source for the growth inhibition values is PubChem BioAssay (NCI).

Structures are written as SMILES. The panel holds about 79,000 compounds, 15% with a hit somewhere; the sample as a whole holds those more often. A number with no mark means an inactive call. Calls of active or inactive are those of the source. No stated cut-off is given here; in the data, active means growth inhibition above about 70%; inactive means the rest.

A short description of assay [1]: NCI Yeast Anticancer Drug Screen. Data for the rad50 strain (AID 155).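 Further: 0% = growth of vehicle-only cultures of the same strain.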 Particulars: S. cerevisiae rad50 strain growth inhibition; at 50.0 µM; active compounds read high. The method in brief: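 Genetically altered yeast (DNA repair pathway); compound treatment; growth inhibition vs vehicle ctrl.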
Assay [2] is described as follows: NCI Yeast Anticancer Drug Screen. Data for the mec2-1 strain (AID 157). Particulars: S. cerevisiae mec2-1 strain, at 50.0 µM, active compounds read high. The method, boiled down:
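Each compound was tested on mec2-1 yeast, a strain altered in DNA damage repair or cell cycle control. Growth inhibition is reported relative to vehicle.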

Assay [3] in a line: NCI Yeast Anticancer Drug Screen. Data for the sgs1 mgt1 strain (AID 161).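 Further: 0% = growth of cultures given vehicle only.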 Particulars: S. cerevisiae sgs1 mgt1 strain, at 50.0 µM, active compounds read high. The method in brief: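 Test agents were incubated with a DNA-repair-mutant yeast strain. Growth was then read and compared against vehicle-treated controls.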
Assay [4] in a line: NCI Yeast Anticancer Drug Screen. Data for the cln2 rad14 strain (AID 165).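 Further: 0% = growth equal to vehicle treated cultures.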 The following applies: S. cerevisiae cln2 rad14 strain, at 50.0 µM, active compounds read high. The method, boiled down: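 Test compounds were added to cln2 rad14 yeast cultures; inhibition of growth was then determined by comparison with vehicle treatment.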
Assay [5] is described as follows: NCI Yeast Anticancer Drug Screen. Data for the bub3 strain (AID 167). Particulars: S. cerevisiae bub3 mutant strain, at 50.0 µM, active compounds read high. The method, boiled down: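 Yeast carrying a defined mutation is treated with each compound, and growth is compared with that of vehicle-exposed cells to give inhibition.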
Assay [6] can be described thus: NCI Yeast Anticancer Drug Screen. Data for the mlh1 rad18 strain (AID 175). Particulars: S. cerevisiae mlh1 rad18 strain growth inhibition; at 50.0 µM; active compounds read high. The method, boiled down:
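Inhibition values reflect reduced growth of mutant yeast versus vehicle-treated controls following compound exposure; the mutations affect DNA damage repair.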

Regarding `COC(=O)[C@H]1[C@H]2C[C@@H]3c4[nH]c5cc(OC)ccc5c4CCN3C[C@H]2C[C@@H](OC(=O)c2cc(OC)c(OC)c(OC)c2)[C@@H]1OC`, the growth inhibition was 16.5% in assay [1]; -14.2% in assay [2]; -8.9% in assay [3]; -3.65% in assay [4]; 25.7% in assay [5]; 12.8% in assay [6].

`CCSC1=C(C)N(C=NC(C)(C)C)CC1`: the growth inhibition in assay [1] is -3.7%; in assay [2], -23.5%; in assay [3], -38%; in assay [4], 7.4%; in assay [5], -28.8%; in assay [6] it was -14%.

With `C1=C\CCCC/C=C/CC/1`, the growth inhibition was 1.2% in assay [1]; -4.75% in assay [2]; -13.1% in assay [3]; 5.3% in assay [4]; 0.75% in assay [5]; 10.7% in assay [6].

As for `CN(C)CC(O)c1ccc(Cl)c2ccccc12` (centres undefined), the growth inhibition was 3.95% in assay [1]; -20.9% in assay [2]; -31.9% in assay [3]; -30.1% in assay [4]; -8.7% in assay [5]; 1.75% in assay [6].

Turning to `CC(=O)OC1CC(n2cc(C)c(=O)[nH]c2=O)OC1COP(=O)(N1CC1)N1CC1` (centres undefined), the growth inhibition was -9.25% in assay [1]; -1.25% in assay [2]; -2.8% in assay [3]; -6.1% in assay [4]; -22.6% in assay [5]; -3.95% in assay [6].

For the compound `O=c1cc(-c2ccc(Cl)cc2)oc2cc(OCCCOc3ccc4c(=O)cc(-c5ccc(Cl)cc5)oc4c3)ccc12`, the growth inhibition in assay [1] is 40.9%; in assay [2], 37.5%; in assay [3], 12.8%; in assay [4] it was -33.1%; in assay [5], 19.9%; in assay [6] it was 25.1%.

On to `[Cl][Ce]([Cl])[Cl]`, for which the growth inhibition in assay [1] was 28.1%; in assay [2], 14.2%; in assay [3], 24.9%; in assay [4] it was 16.4%; in assay [5] it was 24.1%; in assay [6] it was 15.6%.

Regarding `CC(=O)CC(=O)N1CCCC(C)C1` (centres undefined), the growth inhibition was -2.85% in assay [1]; -40.8% in assay [2]; -38.5% in assay [3]; 9.1% in assay [4]; -10.9% in assay [5]; 1.3% in assay [6].

Regarding `Cc1cccc(Nc2nnc(Nc3cccc(C)n3)c3ccccc23)n1`, the growth inhibition in assay [1] was -2.15%; in assay [2], -4.5%; in assay [3] it was -2.75%; in assay [4], -4.25%; in assay [5], -3.8%; in assay [6] it was 4%.

On to `CCCCCCCCC(Br)C(Br)CCCCCCCC(=O)NCCCOC` (centres undefined), for which the growth inhibition in assay [1] was -2.45%; in assay [2], -13.5%; in assay [3], 1.95%; in assay [4], -33.1%; in assay [5], 1.95%; in assay [6], 18.3%.

With `C[N+]1(C)CCCC(O)(C(=O)c2ccccc2)C1` (centres undefined), the growth inhibition in assay [1] is -5.2%; in assay [2] it was -10.3%; in assay [3], -14.3%; in assay [4] it was 6.6%; in assay [5], -2.4%; in assay [6] it was 17.1%.

With `CCOC(=O)Cn1c(=O)c(-c2ccccc2NC(C)=O)nc2ccccc21`, the growth inhibition in assay [1] was -12.3%; in assay [2] it was -3.65%; in assay [3] it was -7.9%; in assay [4], -6.1%; in assay [5], 0.4%; in assay [6] it was -14.1%.

With `O=C1OC(c2ccc([N+](=O)[O-])cc2)=N/C1=C\c1cc(Br)ccc1O`, the growth inhibition was 52.8% in assay [1]; 28.5% in assay [2]; 49.7% in assay [3]; 64.3% in assay [4]; 50.4% in assay [5]; 35% in assay [6].

As for `CCCCCCC(O)CCCCCC`, the growth inhibition is 27.4% in assay [1]; -16.4% in assay [2]; 26.4% in assay [3]; -24.6% in assay [4]; 21.5% in assay [5]; -12.3% in assay [6].

As to `COc1ccc(C2=C(OC(=O)N(C)C)c3cccn3-c3cc(Cl)ccc3S2)cc1`, the growth inhibition in assay [1] was -7.3%; in assay [2], 2%; in assay [3] it was 1.7%; in assay [4], -1.85%; in assay [5], -0.1%; in assay [6], -5.95%.

Turning to `C1CCN(CCC2CCCCN2)CC1` (centres undefined), the growth inhibition is -23.4% in assay [1]; -32.4% in assay [2]; -41.6% in assay [3]; -33.2% in assay [4]; -37.8% in assay [5]; -28% in assay [6].

As to `Cc1nc2c3c4c(sc3nc(C)n2n1)CCCC4`, the growth inhibition is 1% in assay [1]; 10.3% in assay [2]; 22.2% in assay [3]; 80.4% (active) in assay [4]; 7.3% in assay [5]; 12% in assay [6].

For `CN(C)C(=O)NO`, the growth inhibition is -32% in assay [1]; -26.1% in assay [2]; -11.8% in assay [3]; -19.8% in assay [4]; -3.3% in assay [5]; -28.4% in assay [6].

For `CN(C)CCCN(c1nc2cc(Cl)ccc2o1)c1nc2cc(Cl)ccc2o1`, the growth inhibition in assay [1] is 33.7%; in assay [2], 17.1%; in assay [3], 36.1%; in assay [4] it was 52.9%; in assay [5], 8.7%; in assay [6], 48.5%.
